This note sets out measurements from paper PMC11006913.

MSX2 (Homo sapiens, UniProt P35548 130-214, R199I), sequence (P35548 130-214 R199I): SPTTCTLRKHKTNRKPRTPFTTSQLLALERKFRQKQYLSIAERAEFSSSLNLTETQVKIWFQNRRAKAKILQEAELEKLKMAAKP

The first assay has as its target MSX2 (Homo sapiens, UniProt P35548 130-214, R199I). Nature of the assay: PBM; 200 nM protein, PBS. Conditions: dsDNA, one strand shown.
With CGCCGACC, the binding signal was 9.46 upbm affinity estimate (log intensity, higher = more binding, comparable within an allelic series). Same read-out and setting: the same measure for CGACAATA: 10.5 upbm affinity estimate (log intensity, higher = more binding, comparable within an allelic series); for CAGGGCCA: 9.52 upbm affinity estimate (log intensity, higher = more binding, comparable within an allelic series). Still for that read-out and setting: the same measure for ATGGAAAT: 10.4 upbm affinity estimate (log intensity, higher = more binding, comparable within an allelic series); for AGCGGCCT: 9.45 upbm affinity estimate (log intensity, higher = more binding, comparable within an allelic series).

Turning to GGACGGGA, the binding signal was 9.67 upbm affinity estimate (log intensity, higher = more binding, comparable within an allelic series).

Regarding AGCTATTA, the binding signal was 11.1 upbm affinity estimate (log intensity, higher = more binding, comparable within an allelic series). Consider ATACATAA, for which the binding signal was 11 upbm affinity estimate (log intensity, higher = more binding, comparable within an allelic series).

On to CATACTAA, for which the binding signal was 10.4 upbm affinity estimate (log intensity, higher = more binding, comparable within an allelic series). On the same count and under the same terms, to CGCTCAGC belongs 9.48 upbm affinity estimate (log intensity, higher = more binding, comparable within an allelic series); to TAATCAAA, 11.1 upbm affinity estimate (log intensity, higher = more binding, comparable within an allelic series).

As to AGCCCACC, the binding signal is 9.45 upbm affinity estimate (log intensity, higher = more binding, comparable within an allelic series). Still for that read-out and setting: to CATTTTGA belongs 10.3 upbm affinity estimate (log intensity, higher = more binding, comparable within an allelic series). The same measure, in the same setting: to ATTAACAC belongs 11.3 upbm affinity estimate (log intensity, higher = more binding, comparable within an allelic series).

In a further assay the target is ALX1 (Homo sapiens, UniProt Q15699 118-204, L144V). Nature of the assay: PBM; 200 nM protein, PBS. Particulars: dsDNA, one strand shown.
ALX1 (Homo sapiens, UniProt Q15699 118-204, L144V), sequence (Q15699 118-204 L144V): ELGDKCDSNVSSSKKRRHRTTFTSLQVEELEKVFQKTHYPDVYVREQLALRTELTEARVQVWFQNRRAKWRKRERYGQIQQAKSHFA
For the sequence GCGGAGCC, the binding signal was 6.64 upbm affinity estimate (log intensity, higher = more binding, comparable within an allelic series). On the same count and under the same terms, to CCGACTGC belongs 6.5 upbm affinity estimate (log intensity, higher = more binding, comparable within an allelic series); to AGTTACTG, 8.01 upbm affinity estimate (log intensity, higher = more binding, comparable within an allelic series); to CCTTGCCG, 6.69 upbm affinity estimate (log intensity, higher = more binding, comparable within an allelic series). Same read-out and setting: to CTAATGAA belongs 10.6 upbm affinity estimate (log intensity, higher = more binding, comparable within an allelic series); to ATTTAGTA, 9.39 upbm affinity estimate (log intensity, higher = more binding, comparable within an allelic series); to CACGCTCG, 6.33 upbm affinity estimate (log intensity, higher = more binding, comparable within an allelic series). Same read-out and setting: to CTGGAACC belongs 6.21 upbm affinity estimate (log intensity, higher = more binding, comparable within an allelic series); to ATTAAGCA, 10.2 upbm affinity estimate (log intensity, higher = more binding, comparable within an allelic series).

Take AGCTACGA: the binding signal was 6.35 upbm affinity estimate (log intensity, higher = more binding, comparable within an allelic series). On the same count and under the same terms, to ACATTTAG belongs 8.38 upbm affinity estimate (log intensity, higher = more binding, comparable within an allelic series). On the same count and under the same terms, the same measure for ATTATAAC: 10.3 upbm affinity estimate (log intensity, higher = more binding, comparable within an allelic series); for AGGCCGGG: 6.61 upbm affinity estimate (log intensity, higher = more binding, comparable within an allelic series). Regarding AGGCAAAT, the binding signal was 8.05 upbm affinity estimate (log intensity, higher = more binding, comparable within an allelic series). Still for that read-out and setting: to GTTATACA belongs 8.24 upbm affinity estimate (log intensity, higher = more binding, comparable within an allelic series); to CCGGGGAG, 6.03 upbm affinity estimate (log intensity, higher = more binding, comparable within an allelic series). The same measure, in the same setting: the same measure for AGAGCGCC: 6.46 upbm affinity estimate (log intensity, higher = more binding, comparable within an allelic series); for AAATGATG: 8.1 upbm affinity estimate (log intensity, higher = more binding, comparable within an allelic series). Still for that read-out and setting: to CCGGGCCG belongs 6.6 upbm affinity estimate (log intensity, higher = more binding, comparable within an allelic series); to AAACAATA, 8.22 upbm affinity estimate (log intensity, higher = more binding, comparable within an allelic series); to GGCTAGGA, 6.64 upbm affinity estimate (log intensity, higher = more binding, comparable within an allelic series). CGCCTTCC: the binding signal was 6.24 upbm affinity estimate (log intensity, higher = more binding, comparable within an allelic series). Same read-out and setting: the same measure for TCTGTTAA: 8.7 upbm affinity estimate (log intensity, higher = more binding, comparable within an allelic series). On the same count and under the same terms, to CTCTTGGC belongs 6.39 upbm affinity estimate (log intensity, higher = more binding, comparable within an allelic series); to CCCCCCCC, 6.17 upbm affinity estimate (log intensity, higher = more binding, comparable within an allelic series); to ATAACTCC, 8.41 upbm affinity estimate (log intensity, higher = more binding, comparable within an allelic series).

The target of the next assay is ALX3 (Homo sapiens, UniProt O95076 139-225, N203Q). The assay is described as follows: PBM; 200 nM protein, PBS. Conditions: dsDNA, one strand shown.
ALX3, sequence (O95076 139-225 N203Q): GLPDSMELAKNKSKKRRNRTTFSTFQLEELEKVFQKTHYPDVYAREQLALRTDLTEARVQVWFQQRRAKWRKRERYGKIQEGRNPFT
For the sequence ATTATAAC, the binding signal was 8.52 upbm affinity estimate (log intensity, higher = more binding, comparable within an allelic series). On the same count and under the same terms, the same measure for AGAGCGCC: 7.79 upbm affinity estimate (log intensity, higher = more binding, comparable within an allelic series); for CCGGGCCG: 7.72 upbm affinity estimate (log intensity, higher = more binding, comparable within an allelic series).

In the next assay the target is ALX1 (Homo sapiens, UniProt Q15699 118-204, L144R). The assay is described as follows: PBM; 200 nM protein, PBS. Particulars: dsDNA, one strand shown.
ALX1 (Homo sapiens, UniProt Q15699 118-204, L144R), sequence (Q15699 118-204 L144R): as the sequence (Q15699 118-204 L144V) above, with V27R counted along it
Take GCGGAGCC: the binding signal was 6.35 upbm affinity estimate (log intensity, higher = more binding, comparable within an allelic series). CCGACTGC: the binding signal was 6.49 upbm affinity estimate (log intensity, higher = more binding, comparable within an allelic series). Same read-out and setting: to AGTTACTG belongs 7.88 upbm affinity estimate (log intensity, higher = more binding, comparable within an allelic series). On the same count and under the same terms, the same measure for CCTTGCCG: 6.58 upbm affinity estimate (log intensity, higher = more binding, comparable within an allelic series); for CTAATGAA: 10.2 upbm affinity estimate (log intensity, higher = more binding, comparable within an allelic series).

Consider ATTTAGTA, for which the binding signal was 9.22 upbm affinity estimate (log intensity, higher = more binding, comparable within an allelic series). For the sequence CACGCTCG, the binding signal was 6.26 upbm affinity estimate (log intensity, higher = more binding, comparable within an allelic series). As to CTGGAACC, the binding signal was 6.18 upbm affinity estimate (log intensity, higher = more binding, comparable within an allelic series). The same measure, in the same setting: the same measure for ATTAAGCA: 9.85 upbm affinity estimate (log intensity, higher = more binding, comparable within an allelic series).

In the case of AGCTACGA, the binding signal was 6.56 upbm affinity estimate (log intensity, higher = more binding, comparable within an allelic series). Consider ACATTTAG, for which the binding signal was 8.16 upbm affinity estimate (log intensity, higher = more binding, comparable within an allelic series). The same measure, in the same setting: the same measure for ATTATAAC: 9.95 upbm affinity estimate (log intensity, higher = more binding, comparable within an allelic series); for AGGCCGGG: 6.52 upbm affinity estimate (log intensity, higher = more binding, comparable within an allelic series). On the same count and under the same terms, to AGGCAAAT belongs 7.93 upbm affinity estimate (log intensity, higher = more binding, comparable within an allelic series). The same measure, in the same setting: the same measure for GTTATACA: 8.23 upbm affinity estimate (log intensity, higher = more binding, comparable within an allelic series). For the sequence CCGGGGAG, the binding signal was 6.12 upbm affinity estimate (log intensity, higher = more binding, comparable within an allelic series). Same read-out and setting: the same measure for AGAGCGCC: 6.49 upbm affinity estimate (log intensity, higher = more binding, comparable within an allelic series); for AAATGATG: 8.04 upbm affinity estimate (log intensity, higher = more binding, comparable within an allelic series); for CCGGGCCG: 6.56 upbm affinity estimate (log intensity, higher = more binding, comparable within an allelic series). The same measure, in the same setting: to AAACAATA belongs 8.34 upbm affinity estimate (log intensity, higher = more binding, comparable within an allelic series); to GGCTAGGA, 6.63 upbm affinity estimate (log intensity, higher = more binding, comparable within an allelic series). For the sequence CGCCTTCC, the binding signal is 6.38 upbm affinity estimate (log intensity, higher = more binding, comparable within an allelic series). With TCTGTTAA, the binding signal is 8.61 upbm affinity estimate (log intensity, higher = more binding, comparable within an allelic series).

Consider CTCTTGGC, for which the binding signal was 6.52 upbm affinity estimate (log intensity, higher = more binding, comparable within an allelic series). Same read-out and setting: the same measure for CCCCCCCC: 6 upbm affinity estimate (log intensity, higher = more binding, comparable within an allelic series); for ATAACTCC: 8.38 upbm affinity estimate (log intensity, higher = more binding, comparable within an allelic series).

In another assay the target is MSX2 (Homo sapiens, UniProt P35548 130-214). The assay is described as follows: PBM; 200 nM protein, PBS. Particulars: dsDNA, one strand shown.
MSX2 (Homo sapiens, UniProt P35548 130-214), sequence (P35548 130-214): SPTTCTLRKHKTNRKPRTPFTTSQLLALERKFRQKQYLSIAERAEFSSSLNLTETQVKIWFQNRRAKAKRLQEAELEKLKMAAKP
Regarding CGCCGACC, the binding signal was 9.28 upbm affinity estimate (log intensity, higher = more binding, comparable within an allelic series).
